Hits are enriched below; roughly 5.4% of the tested compounds scored in any of these assays.
Six1-Eya2 blk: qHTS Assay for Inhibitors of the Six1/Eya2 Interaction; Homeobox protein SIX1 (Homo sapiens) + Protein phosphatase EYA2 (Homo sapiens), …; AlphaScreen GST-Six1/His-Eya2 binding, biochemical; hits give low values; activity change, % (no concentration beside the values); actives 0.56% (n = 360,000); AID 651725, 2012; in the data active = activity change below about -65%; inconclusive = mostly about -30% to -63%; note: % is set by controls: 0 for no effect and ±100 for the full control effect
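Homogeneous AlphaScreen proximity assay pairing GST-Six1 with His-tagged Eya2 (added as 5X mix: 250 nM and 500 nM) in 50 mM Tris pH 8.0, 300 mM NaCl, 1 mM TCEP. Glutathione donor and nickel acceptor beads; 1 h, 37 °C, dark.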
RORg inh: qHTS for inhibitors of ROR gamma transcriptional activity; Potency, µM (top dose mostly 53.6 µM), without a hit: at the highest dose activity change, negative = inhibition, actives largely listed as inhibitors; AID 2551, 2010; Nuclear receptor ROR-gamma (Mus musculus), P51450; Drosophila S2 Gal4-RORgamma UAS-luciferase reporter, 20 h; actives 5.4% (n = 310,000); note: potency is the fitted concentration of half-maximal effect; % is set by controls: 0 for no effect and ±100 for the full control effect; nearly all actives have a fitted effect of over 60% in size
Target sequence (P51450 whole entry, looked up, the tested form may be a part): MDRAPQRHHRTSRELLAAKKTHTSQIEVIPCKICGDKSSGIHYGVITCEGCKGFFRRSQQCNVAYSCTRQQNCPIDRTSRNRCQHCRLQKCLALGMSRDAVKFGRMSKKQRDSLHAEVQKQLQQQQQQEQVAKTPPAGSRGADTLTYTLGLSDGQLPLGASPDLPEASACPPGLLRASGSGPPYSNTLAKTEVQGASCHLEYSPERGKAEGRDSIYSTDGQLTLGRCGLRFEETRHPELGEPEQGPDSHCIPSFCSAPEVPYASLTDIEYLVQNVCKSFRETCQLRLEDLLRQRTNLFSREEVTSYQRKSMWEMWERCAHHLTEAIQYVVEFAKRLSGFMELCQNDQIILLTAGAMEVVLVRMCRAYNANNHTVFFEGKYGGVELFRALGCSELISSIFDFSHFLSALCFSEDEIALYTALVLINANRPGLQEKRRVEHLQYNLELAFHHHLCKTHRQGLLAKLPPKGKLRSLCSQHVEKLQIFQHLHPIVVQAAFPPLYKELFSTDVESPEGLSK
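Drosophila S2 cells stably expressing Gal4-DBD/mouse RORγ fusion under metallothionein promoter plus UAS-luciferase; compound 1 h, then 700 uM CuSO4 induction for 20 h at ambient temperature; inhibition read as reduced luminescence.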
CtBP-E1A blk: qHTS Assay for Inhibitors of the CtBP/E1A Interaction. activity change, % (test concentration not listed). AlphaScreen GST-E1A/His-CtBP binding, 1536-well; hits give low values. AID 651724, 2012. actives 0.49% (n = 340,000); in the data active = activity change below about -65%; inconclusive = mostly about -30% to -63%; note: % is set by controls: 0 for no effect and ±100 for the full control effect
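GST-E1A and His-tagged CtBP (125 nM each as 5X stock) were preincubated with pin-transferred compound for 2 h at 37 °C in the dark, then glutathione donor and nickel acceptor beads were added for 1 h before AlphaScreen reading.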
Gal4-VP16 FLuc: VP16 counterscreen qHTS for inhibitors of ROR gamma transcriptional activity; Potency, µM (top dose mostly 53.6 µM), for the others: top-dose activity, negative = inhibition, actives largely listed as inhibitors; Drosophila S2 Gal4-VP16 UAS-luciferase, luminescence, 20 h; actives 3.5% (n = 310,000);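 note: Gal4-VP16 expression switched on by copper sulfate through the metallothionein promoter; potency is the fitted concentration of half-maximal effect; % is set by controls: 0 for no effect and ±100 for the full control effect; nearly all actives have a fitted effect of over 50% in size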
p53 reactivation: qHTS assay for re-activators of p53 using a Luc reporter; H1299 p53-A138V BP100-luciferase reporter, luminescence, 24 h; Potency, µM (highest dose often 92.2 µM), for the others: at the top dose activity change, positive = activation, actives largely listed as activators; actives 0.063% (n = 320,000); AID 504706, 2011; note: potency is the fitted concentration of half-maximal effect; % of control where 0% means no effect; nearly all actives have a fitted effect of over 45% in size
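p53-null H1299 cells stably carrying temperature-sensitive p53-A138V and a BP100-luciferase reporter were pinned with compounds (4-point, 1:5 series) and held 24 hrs at 37 deg C. Luminescence was read 10 min after detection reagent.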
Active calls of the source: *. Unless noted, calls come from the whole dose curve; as a rule, active = well fitted curve in the direction sought with a large enough effect; inconclusive = small, poorly fitted or top-dose-only effect, or another doubt; inactive = no such curve, though single readings can be large; an effect the other way counts as inactive or inconclusive.

Cc1ccc(C)c(C(C)NC(=O)c2ccc(Br)o2)c1 (configuration not stated) was read as Six1-Eya2 blk 16.7, RORg inh inconclusive, CtBP-E1A blk -11.3, Gal4-VP16 FLuc inconclusive and p53 reactivation -1.9%.
`Cn1c(=O)cc(C(=O)N/N=C/c2ccc(F)cc2)[nH]c1=O` gave Six1-Eya2 blk -2.5, RORg inh -9.3%, CtBP-E1A blk -9.1, Gal4-VP16 FLuc 1.2% and p53 reactivation 2.6%.
Screening Cc1cccc(OCCn2c(NC(=O)c3ccco3)nc3ccccc32)c1 returned Six1-Eya2 blk -5.2, RORg inh 1.41µM*, CtBP-E1A blk -3.0, Gal4-VP16 FLuc 2µM* and p53 reactivation -2.2%.
For C=CCNC(=S)/N=c1/ccccn1CC the results were Six1-Eya2 blk 6.9, RORg inh 10µM*, CtBP-E1A blk 4.3, Gal4-VP16 FLuc -2.1% and p53 reactivation -0.9%.
Screening O=C(COc1ccccc1)NC(=S)N1CCc2ccccc21 returned Six1-Eya2 blk -10.3, RORg inh 1.26µM*, CtBP-E1A blk -2.1, Gal4-VP16 FLuc 2.51µM* and p53 reactivation 20.4%.
Screening CCCCS/C(N)=N/N=C/c1ccccc1O returned Six1-Eya2 blk -3.5, RORg inh 0.631µM*, CtBP-E1A blk -5.9, Gal4-VP16 FLuc 1.12µM* and p53 reactivation 23.4%.
For CC1C/C(=N/NC(=O)c2ccc(CSc3nc4ccccc4[nH]3)cc2)CC(C)(C)C1 (configuration not stated) the results were Six1-Eya2 blk -1.3, RORg inh 16.7%, CtBP-E1A blk -2.7, Gal4-VP16 FLuc -5.8% and p53 reactivation 19.1%.
`CC(C)N(Cc1ccccc1)C(=S)Nc1ccc(F)cc1` gave Six1-Eya2 blk 0.8, RORg inh -44.1%, CtBP-E1A blk 2.3, Gal4-VP16 FLuc -1.3% and p53 reactivation -0.6%.
`Cc1ccc(C(=O)N/N=C\c2ccc(-c3ccc([N+](=O)[O-])cc3)o2)cn1` gave Six1-Eya2 blk -7.0, RORg inh inconclusive, CtBP-E1A blk 5.0, Gal4-VP16 FLuc -1.8% and p53 reactivation 0.0%.
For O=C(CN1CCN(C(c2ccccc2)c2ccccc2)CC1)NC(=O)NCc1ccco1 the results were Six1-Eya2 blk -5.0, RORg inh -16.0%, CtBP-E1A blk -2.0, Gal4-VP16 FLuc -7.4% and p53 reactivation -10.0%.
Screening Oc1ccc(-c2nnc(SCC3CCCCC3)o2)cc1 returned Six1-Eya2 blk -14.9, RORg inh 3.16µM*, CtBP-E1A blk -5.7, Gal4-VP16 FLuc 8.91µM* and p53 reactivation inconclusive.
`Cc1ccc(NC(=S)NCC23C=CC(O2)C2C(=O)N(c4ccc(C)cc4)C(=O)C23)cc1` (configuration not stated) gave Six1-Eya2 blk -16.8, RORg inh inconclusive, CtBP-E1A blk 1.2, Gal4-VP16 FLuc 14.1µM* and p53 reactivation inconclusive.
CC(C)(C)OC[C@H](NC(=O)c1[nH]cnc1C(=O)Nc1ccccc1F)C(=O)OC(C)(C)C was read as Six1-Eya2 blk -12.4 and CtBP-E1A blk -16.0.
CC(C)CN(Cc1cc(=O)oc2cc3c(cc12)CCCC3)CC(C)C was read as Six1-Eya2 blk -0.3, RORg inh -0.5%, Gal4-VP16 FLuc 0.4% and p53 reactivation 6.6%.
Screening COCCCN=CC1=C(O)CC(c2ccccc2)CC1=O (configuration not stated) returned Six1-Eya2 blk 0.0, RORg inh -1.2%, CtBP-E1A blk -19.7, Gal4-VP16 FLuc -0.8% and p53 reactivation 6.2%.
Screening Brc1ccc(/C=C/C=N/Nc2nc3ccccc3s2)cc1 returned Six1-Eya2 blk 20.8, RORg inh 28.2%, CtBP-E1A blk 30.6, Gal4-VP16 FLuc -2.6% and p53 reactivation 2.9%.
